Compound activity from PubChem.
CF NFkB inh – inhibitors of PAF-induced NF-kB signaling, primary screen, cell-based, GFP fluorescence, uHTS. KKLEB NF-kB-GFP reporter, GFP fluorescence overnight. inhibition, % at 5 µM. 0.86% of 360,000 active. AID 588850, 2011;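 active = at least 50% inhibition at 5 µM, scaled per plate between neutral and stimulator controls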;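 also: PAF is a Pseudomonas aeruginosa culture filtrate used as stimulus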
KKLEB tox – cytotoxicity in KKLEB CF airway cells, primary screen, cytotoxicity control for CF NF-kB inhibitor project, cell-based, uHTS, fluorescence assay plates; KKLEB CF airway cells viability, ATPlite luminescence, overnight; active compounds read low; cells stimulated with P. aeruginosa culture filtrate; activity change (cytotoxicity), % at 5 µM; 0.36% of 360,000 active; AID 602141, 2011;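 active = corrected activity change at or below -50% at 5 µM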
HIF-2a block – HIF-2a reporter inhibitors, primary screen, luminescence, 786-0 RCC cells | 786-0 RCC cells HIF-2a reporter, luciferase luminescence, overnight | inhibition, % at 18.8 µM | 0.72% of 360,000 active | AID 624352, 2012;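 active = inhibition of the luminescence signal of 40% or more relative to plate controls, in a single-dose primary screen at 18.75 µM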
TROY signal inh – inhibitors of TROY-driven NF-kB signaling, primary screen, Q293 LMP1-TROYcd cells, NF-kB luciferase, uHTS | Q293 LMP1-TROYcd NF-kB luciferase reporter, 4 h | inhibition, % at 10 µM | 0.98% of 360,000 active;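 active = compounds whose plate-normalised and pattern-corrected inhibition of the luciferase reporter signal at the single screening dose is 50% or more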
TWEAK Fn14 block – inhibitors of TWEAK-Fn14 signaling, primary screen, luciferase reporter cells, uHTS; TWEAK-stimulated Fn14 reporter cells, luciferase luminescence, 8 h; 2% of 360,000 active; inhibition, % at 10 µM; in the data active = inhibition above about 50%
Peg3 prom inh – Peg3 promoter-driven luciferase inhibitors, primary screen, cell-based, HeLa, luciferase luminescence; AID 588405, 2011; 1.7% of 360,000 active; HeLa PEG-Prom luciferase reporter, overnight; inhibition, % at 20 µM;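 active = inhibition of at least 50% at 20 µM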
Each line names hits and unclear results; the compound was inactive in the other large screens. Compounds with a hit are over-represented: about 3.9% of the library has one in this group of screens.

O=C(CCN1C(=O)C2CCCCC2C1=O)Nc1nc2ccc(F)cc2s1 (centres undefined)	TROY signal inh 73, TWEAK Fn14 block 72
COc1ccc(C(=O)N(C)CCCC2CCCC2)cc1OC1CCN(C(C)=O)CC1	none
Nc1ccc(-c2nc3ccc(N)cc3s2)cc1	TWEAK Fn14 block 74
CCOC(=O)C1(C)CCN1C(=O)c1ccc(N(C)C)cc1 (centres undefined)	none
CCOc1ccc(N=Nc2ccc(O)c3ncccc23)cc1	none
c1ccc2c(c1)CCN(c1nc3cc4c(cc3s1)OCO4)C2	TWEAK Fn14 block 58.4
OC[C@@H]1CN(Cc2ccc(Cl)cc2)C[C@H](n2cnc3c(NC4CCCC4)ncnc32)O1	none
CCOC(=O)Cc1nnc(NC(=O)C(CC)Sc2nc(C)cc(C)n2)s1 (centres undefined)	none
O=C(Nc1ccc(-c2nc3ccccc3[nH]2)cc1)c1ccc2c(c1)OCO2	Peg3 prom inh 64.4
COc1ccccc1/C=C/C(=C1/C(=O)N(c2ccccc2)N=C1C)c1ccc(C)cc1	none
Cc1ccccc1NC(=O)C(=O)c1cn(C)c2ccccc12	none
COc1ccc2nc(C)cc(Nc3ccc(N4CCN(C)CC4)cc3)c2c1	Peg3 prom inh 111
CCc1ncc(C(O)c2ccc(Cl)cc2)n1Cc1ccccc1 (centres undefined)	none
O=C1C(C=NCc2cccnc2)=C(O)c2ccccc21	TROY signal inh 52
Cc1ccc(/C=C2/CNC/C(=C/c3ccc(C)cc3)C2=O)cc1	CF NFkB inh 80, KKLEB tox -63, HIF-2a block 85, TWEAK Fn14 block 104, Peg3 prom inh 105
COC[C@@H]1CCCN1[C@@H]1CS(=O)(=O)N[C@H]1COCc1ccccc1	none
COc1cc2cc(-c3ccc(OC)c(OC)c3C)nc(N)c2cc1OC	Peg3 prom inh 65
Nc1nnc(CSCc2ccc(Cl)cc2)s1	none
CCCCC(=O)O[C@]1(C(=O)CO)CC[C@H]2[C@@H]3CCC4=CC(=O)CC[C@]4(C)[C@H]3[C@@H](O)C[C@@]21C	CF NFkB inh 57
COc1ccc(S(=O)(=O)Nc2ccc(O)c3ccccc23)cc1	CF NFkB inh 90
Cn1c(/C(C#N)=C/c2cccc(O)c2)nc2ccccc21	none
Cc1ccc2nccc(C(=O)N3CCCC(N4CCN(c5ccc(F)cc5)CC4)C3)c2c1 (centres undefined)	TROY signal inh 76.0
COc1ccc(-c2sc3cc4c(cc3c2-c2ccc(OCCN3CCCCC3)cc2)OCO4)cc1	CF NFkB inh 72, KKLEB tox -78, Peg3 prom inh 90
O=[N+]([O-])c1cc(Cl)ccc1Oc1ccc(-c2nnco2)cc1	TROY signal inh 62
COC(=O)C1=C(C(=O)OC)[C@@H]2N(Cc3ccccc3)c3ccccc3[C@@]23C[C@@H](C(=O)OC)N(C(=O)COCc2ccccc2)C3=N1	TWEAK Fn14 block 50.9, Peg3 prom inh 55.4
COc1cccc(/C=C/C(=O)OCC(=O)N(C)CC(=O)Nc2ccccc2Cl)c1OC	none
Cc1oc(-c2ccc(Cl)cc2)nc1CN1CCC(C(=O)N2CCc3ccccc3C2)CC1	Peg3 prom inh 79
COc1ccc(Cl)cc1-c1cc(C(=O)Nc2ccc(C)c(NS(C)(=O)=O)c2)[nH]n1	TROY signal inh 53, TWEAK Fn14 block 72, Peg3 prom inh 69
C/C(=N\NC(N)=O)c1cc(Cl)cc(Cl)c1O	none
CN1CCN(CCNC(=O)c2ccc(CS(=O)c3ccc(Br)cc3)o2)CC1 (centres undefined)	none
CCCc1c(O)c2ccccc2[nH]c1=O	TWEAK Fn14 block 80 (no result: TROY signal inh)
O=c1oc2ccccc2cc1-c1nc2ccccc2o1	none
NC(N)=NN=C1c2ccccc2-c2ccccc21	none
O=c1[nH]c(Nc2nc3ccccc3o2)nc2c1CCCC2	TROY signal inh 76, TWEAK Fn14 block 98, Peg3 prom inh 58
CN(C)c1cc(=O)n2c(n1)SCCC2	none
CCCC(=O)Nc1ccc(NC(=O)c2cc3ccccc3o2)c(OC)c1	none
COC(=O)c1nc(-c2ccccc2)oc1N(C)C	none
CC1(c2ccccc2)NC(=O)N(CC(=O)N2CCN(S(=O)(=O)c3cccc([N+](=O)[O-])c3)CC2)C1=O (centres undefined)	none
O=C1NC[C@@H](c2ccccc2)OC(=O)[C@H](Cc2ccc(F)cc2)C/C=C\C[C@H]1CC(=O)N(CCO)Cc1ccccc1	none
CSc1ccc(Cn2c(C)c(C(=O)NCc3ccc(Cl)c(Cl)c3)sc2=O)cc1	none
Cc1cc(C)c(C(=O)Cn2nc(C(=O)O)c3ccccc3c2=O)cc1C	none
CCOC(=O)c1c(-c2ccccc2)csc1NC(=O)c1ccc(N2C(=O)CCC2=O)cc1	CF NFkB inh 69, KKLEB tox -57
Cc1cccc(C)c1NC(=O)CSC(=O)c1sc2ccccc2c1Cl	TROY signal inh 59
O=C(Cn1c(NCCO)nc2ccccc21)NCC(F)(F)F	none
Cc1nc(SCC(=O)Nc2ccnc3ccccc23)n[nH]1	none
O=C1NC[C@H](c2ccccc2)OC(=O)[C@@H](Cc2ccc(F)cc2)C/C=C\C[C@H]1CC(=O)N(CCO)Cc1ccccc1	CF NFkB inh 84, KKLEB tox -53, Peg3 prom inh 68
O=C1C(=Cc2ccccc2Cl)CCc2ccccc21	TWEAK Fn14 block 58
COc1cc(/C=C2\C(=O)ON=C2c2ccccc2)cc(Br)c1O	HIF-2a block 51, Peg3 prom inh 51
CCN1CCN(Cc2ccc(NC(=O)c3cc(NC(=O)c4nccnc4N)cc(OC)c3)cc2C(F)(F)F)CC1	none
COc1ccc(NS(=O)(=O)c2cc(NC(=O)c3ccncc3)ccc2N2CCOCC2)cc1	none
Cc1cccc(NC(=O)c2cc3ccccc3oc2=O)c1	TWEAK Fn14 block 52.6
CCN(CC)S(=O)(=O)c1ccc2c(c1)CC(C(=O)N1CCCC1)N2C(C)=O (centres undefined)	none
Cc1ccc2nc(-c3ccc(S(=O)(=O)N4CCCCC4)cc3)cn2c1	TROY signal inh 52
CCC(=O)Nc1ccc(NC(=S)NC(=O)c2oc3ccccc3c2C)cc1	none
COc1ccc(S(=O)(=O)Nc2ccc3c(c2)C(=O)N([C@H](C)CO)C[C@H](C)[C@@H](CN(C)C(=O)Nc2c(C)noc2C)OCCCC[C@H](C)O3)cc1	none
COc1cc(Br)cc(/C=N/NC(=O)Cc2ccc(C(F)(F)F)cc2[N+](=O)[O-])c1O	Peg3 prom inh 54
Nc1ccc(S(=O)(=O)c2cc(O)c3ccccc3c2O)cc1	TROY signal inh 74, TWEAK Fn14 block 79
Cc1cc(C(=O)Cn2nc(C(=O)O)c3ccccc3c2=O)c(C)n1-c1ccccc1	TROY signal inh 70.2
Cc1ccc(/C=C2\SC(=S)N(CCC(=O)NNS(=O)(=O)c3ccccc3)C2=O)cc1	none
CC(C)c1ccc(C2c3[nH]c4ccccc4c3C[C@H]3C(=O)N(c4ccccc4C(=O)N4CCC[C@H]4C(=O)O)C(=O)N23)cc1 (some centres undefined)	TROY signal inh 67
Cc1cccc(NCC(=O)N/N=C\c2cccc(Oc3ccccc3)c2)c1	none
COc1ccc(-c2cc(C(F)(F)F)nc(SCC(=O)Nc3sc4c(c3C#N)CCC4)n2)cc1	KKLEB tox -61
